Consider 8 compounds from PubChem BioAssay (NCI).

Molecules are shown by their SMILES. This is part of a sample that, as a whole, favours compounds with a hit. Of some 83,000 tested, about 20% had one in any assay.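 Results are percent growth after 48 hours of single-concentration exposure. 100 means growth as in untreated cells, lower positive values show inhibition; negative values down to -100 show cell death.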 Values without a mark were called inactive. The source made the active and inactive calls. How the source made its calls: active means growth percent below 10; inactive means the rest.

What all share (experiment): NCI-60 one-dose screen, 48 h (100 = growth as untreated, 0 = no growth, -100 = all killed)
One experiment has as its system NCI-H23 lung. The following applies: 10 µM unless noted.
A further experiment has as its system NCI-H226 lung. The conditions noted are these: 10 µM unless noted.
Another experiment deals with NCI-H322M lung. The following applies: 10 µM unless noted.
In a further experiment the test system is HOP-62 NSCLC. The conditions noted are these: 10 µM unless noted.
The next experiment concerns NCI-H460 lung. The conditions noted are these: 10 µM unless noted.
In the next experiment the test system is HOP-92 NSCLC. The following applies: 10 µM unless noted.
A further experiment relates to NCI-H522 lung. The following applies: 10 µM unless noted.
Another experiment has as its system A549/ATCC NSCLC. The conditions noted are these: 10 µM unless noted.
For the next experiment, the system named is 786-0 renal. The conditions noted are these: 10 µM unless noted.
Another experiment deals with COLO 205 colon. The conditions noted are these: 10 µM unless noted.
A further experiment has as its system DU-145 prostate. The conditions noted are these: 10 µM unless noted.
For another experiment, the system named is K-562 leukemia. The following applies: 10 µM unless noted.
A further experiment concerns MALME-3M melanoma. The conditions noted are these: 10 µM unless noted.
Another experiment relates to MDA-MB-231 breast. The following applies: 10 µM unless noted.
The test system of another experiment is RXF 393 renal. The conditions noted are these: 10 µM unless noted.
The test system of another experiment is SF-268 CNS. The conditions noted are these: 10 µM unless noted.
Another experiment relates to SF-295 CNS. The conditions noted are these: 10 µM unless noted.
The test system of a further experiment is SF-539 CNS. The conditions noted are these: 10 µM unless noted.
The subject of a further experiment is UACC-257 melanoma. The following applies: 10 µM.
The subject of another experiment is M14 melanoma. The conditions noted are these: 10 µM unless noted.

Regarding `CCn1cc(C(=O)O)c(=O)c2cc(F)c(N3CCN(S(=O)(=O)c4c(C)cc(C)cc4C)CC3)cc21`, the growth in the experiment with NCI-H23 lung was 77.7%; with NCI-H226 lung, 87.4%; in the experiment with NCI-H322M lung, 83.5%; in the experiment on HOP-62 NSCLC it was 71.5%; in the experiment on NCI-H460 lung, 82.8%; in the experiment on HOP-92 NSCLC it was 76.9%. Further, the growth in the experiment on NCI-H522 lung was 86.5%; with A549/ATCC NSCLC, 78%; with 786-0 renal, 102%; in the experiment on COLO 205 colon, 93.2%; with DU-145 prostate, 99.5%; with K-562 leukemia, 79.9%. For the same compound, the growth is 90.3% in the experiment on MALME-3M melanoma; 83.7% with MDA-MB-231 breast; 88.9% with RXF 393 renal; 83.7% with SF-268 CNS; 48.4% in the experiment with SF-295 CNS; 79.9% with SF-539 CNS. The growth was 106% with UACC-257 melanoma and 75.6% with M14 melanoma.

With `COc1c(NC[C@H]2OC(O)[C@H](O)[C@@H](O)[C@@H]2O)c(=O)c1=O` (stereo partly specified), the growth in the experiment with NCI-H23 lung was 97%; with NCI-H226 lung, 98.3%; in the experiment on NCI-H322M lung, 98%; with HOP-62 NSCLC it was 102%; in the experiment with NCI-H460 lung it was 104%; in the experiment on HOP-92 NSCLC, 95.6%. Further, the growth in the experiment on NCI-H522 lung was 114%; in the experiment with A549/ATCC NSCLC, 94.2%; in the experiment with 786-0 renal, 102%; with COLO 205 colon it was 112%; in the experiment with DU-145 prostate, 115%; in the experiment on K-562 leukemia it was 96.4%. Further, the growth was 92.9% in the experiment on MALME-3M melanoma; 106% with MDA-MB-231 breast; 96.6% in the experiment with RXF 393 renal; 102% with SF-268 CNS; 107% with SF-295 CNS; 94.1% in the experiment on SF-539 CNS. In addition, the growth was 102% in the experiment on UACC-257 melanoma and 108% in the experiment on M14 melanoma.

Turning to `Cc1ccc2c(c1)C(C)Cc1c(N(C)C)ncnc1N2C` (stereo unspecified), the growth in the experiment on NCI-H23 lung is 50.5%; in the experiment on NCI-H226 lung, 81.8%; in the experiment on NCI-H322M lung, 81.2%; in the experiment on HOP-62 NSCLC it was 36.4%; in the experiment on NCI-H460 lung it was 15.5%; with HOP-92 NSCLC, 52.4%. Also, the growth with NCI-H522 lung was 4.76% (active); with A549/ATCC NSCLC, 49.3%; with 786-0 renal it was 34.8%; with COLO 205 colon it was 32.4%; in the experiment on DU-145 prostate, 68.7%; in the experiment on K-562 leukemia, 12.8%. The growth in the experiment with MALME-3M melanoma is 53.2%; in the experiment with MDA-MB-231 breast it was 56.3%; with RXF 393 renal, 40.1%; with SF-268 CNS, 47.3%; in the experiment on SF-295 CNS it was 6.52% (active); with SF-539 CNS it was 28.3%. Moreover, the growth in the experiment with M14 melanoma is 24.7%.

Turning to `CCOC(=O)C1=C(C)NC(=O)NC1c1ccc(OCC(=O)N/N=C/c2ccc(Cl)cc2)cc1` (stereo unspecified), the growth in the experiment with NCI-H23 lung is 105%; in the experiment on NCI-H226 lung it was 95.8%; in the experiment on NCI-H322M lung it was 87.5%; with HOP-62 NSCLC it was 89.9%; with NCI-H460 lung, 101%; with HOP-92 NSCLC, 90.1%. The growth in the experiment with NCI-H522 lung is 81.2%; in the experiment with A549/ATCC NSCLC, 77%; with 786-0 renal, 97.6%; in the experiment on COLO 205 colon, 105%; with DU-145 prostate, 106%; in the experiment on K-562 leukemia, 94.9%. The growth with MALME-3M melanoma is 101%; in the experiment with MDA-MB-231 breast it was 98.7%; in the experiment with RXF 393 renal, 95.6%; in the experiment with SF-268 CNS, 95.1%; in the experiment on SF-295 CNS, 99.5%; in the experiment on SF-539 CNS, 91.3%. Also, the growth with UACC-257 melanoma is 68.7%; with M14 melanoma, 94.6%.

On to `C=C1C(=O)O[C@H]2[C@H]1CC/C(COC(=O)NCc1ccc(OC)cc1)=C\CC[C@@]1(C)O[C@@H]21`, for which the growth in the experiment on NCI-H23 lung is 74.2%; in the experiment on NCI-H226 lung it was 64.5%; in the experiment on NCI-H322M lung, 84.6%; in the experiment with HOP-62 NSCLC, 67.5%; in the experiment on NCI-H460 lung, 77.7%; in the experiment with HOP-92 NSCLC, 63.3%. The growth is -55.5% (active) in the experiment on NCI-H522 lung; 69.1% with A549/ATCC NSCLC; 15.6% in the experiment on 786-0 renal; -17.7% (active) with COLO 205 colon; 33.5% with DU-145 prostate; 14% in the experiment on K-562 leukemia. Besides, the growth with MALME-3M melanoma was 98.3%; with MDA-MB-231 breast, 60.9%; with RXF 393 renal, 15%; in the experiment on SF-268 CNS it was 55.5%; in the experiment with SF-295 CNS, 96.2%; in the experiment with SF-539 CNS, 50.2%. In the experiment with M14 melanoma, the growth was 32.9%.

Regarding `Cc1cc(-c2ccccc2)c(C)n1Cc1ccc(Cl)cc1`, the growth is 65.8% in the experiment on NCI-H23 lung; 71.3% in the experiment with NCI-H226 lung; 68.1% with NCI-H322M lung; 55.4% with HOP-62 NSCLC; 20.8% in the experiment with NCI-H460 lung; 54.2% with HOP-92 NSCLC. The growth in the experiment with NCI-H522 lung is 37.5%; with A549/ATCC NSCLC, 33.7%; in the experiment on 786-0 renal it was 47.8%; in the experiment with COLO 205 colon, 38.2%; in the experiment on DU-145 prostate, 86.6%; in the experiment on K-562 leukemia, 13%. Also, the growth in the experiment on MALME-3M melanoma was 59.4%; in the experiment with MDA-MB-231 breast, 67%; in the experiment on RXF 393 renal, 61.4%; in the experiment with SF-268 CNS, 58.5%; in the experiment with SF-295 CNS, 39.7%; with SF-539 CNS it was 39.4%. Besides, the growth in the experiment with UACC-257 melanoma is 48.4%; with M14 melanoma, 17.7%.

For `COc1cc2c(cc1OCCCCn1c(-c3cc(=O)c4ccccc4o3)nc3ccccc31)N=C[C@@H]1CCCN1C2=O`, the growth is 101% in the experiment with NCI-H23 lung; 101% in the experiment on NCI-H226 lung; 108% with NCI-H322M lung; 105% with HOP-62 NSCLC; 112% with NCI-H460 lung; 66.5% in the experiment on HOP-92 NSCLC. Further, the growth with NCI-H522 lung was 66.7%; in the experiment on A549/ATCC NSCLC it was 90.5%; in the experiment on 786-0 renal, 108%; in the experiment on COLO 205 colon, 104%; with DU-145 prostate, 118%; in the experiment with K-562 leukemia, 72.3%. Also, the growth is 109% in the experiment on MALME-3M melanoma; 87.7% in the experiment on MDA-MB-231 breast; 51.3% in the experiment on RXF 393 renal; 107% with SF-268 CNS; 113% in the experiment on SF-295 CNS; 118% in the experiment on SF-539 CNS. Besides, the growth with M14 melanoma is 105%.

Turning to `COC(=O)CC/C(C)=N\Nc1ccc([N+](=O)[O-])cc1`, the growth with NCI-H23 lung is 95.8%; with NCI-H226 lung it was 76.3%; with NCI-H322M lung, 76.5%; in the experiment with HOP-62 NSCLC it was 59.7%; in the experiment on NCI-H460 lung it was 24.8%; in the experiment on HOP-92 NSCLC, 92.7%. For the same compound, the growth is 38.4% in the experiment with NCI-H522 lung; 24.6% in the experiment on A549/ATCC NSCLC; 75.4% with 786-0 renal; 54% in the experiment on COLO 205 colon; 85.5% in the experiment on DU-145 prostate; 4.87% (active) with K-562 leukemia. In addition, the growth with MALME-3M melanoma is 104%; in the experiment on MDA-MB-231 breast, 79.6%; in the experiment on RXF 393 renal, 101%; in the experiment with SF-268 CNS it was 72.4%; in the experiment on SF-295 CNS, 72.4%; with SF-539 CNS, 65.8%. The growth in the experiment on M14 melanoma is 20.4%.
